Reference: PubChem BioAssay (Tox21)
A number with no mark means an inactive call. Inconclusive results are not listed. Entries that show only a call come without a potency. The source made the active and inactive calls. Unless noted, the call rests on the fitted dose curve.

Experiments:
[1] = Nuclear factor erythroid 2-related factor 2/antioxidant responsive element (Nrf2/ARE) small molecule agonists: luciferase reporter gene qHTS assay in human keratinocytes (AID 1919969); further: nearly all actives have a fitted effect of over 35% in size; further: potency means the concentration at half of the fitted maximal effect
[2] = biological target: Gonadotropin-releasing hormone receptor (Homo sapiens) (UniProt P30968); experiment: Human gonadotropin-releasing hormone receptor (GnRHR) small molecule agonists, calcium flux assay in GnRHR-HEK293 cells (AID 1920063); further: nearly all actives have a fitted effect of over 35% in size
How it was run: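 Compounds dissolved in DMSO are pin-transferred onto dye-loaded GnRHR-HEK293 cells, which were seeded 18 h before at 37 C/5% CO2. Calcium signal is read as fluorescence intensity at 1 s intervals for 3 min.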

[3] = biological target: KiSS-1 receptor (Homo sapiens) (UniProt Q969F8); experiment: Human kisspeptin (KISS1R) small molecule agonists, calcium flux assay in KISS1R-HEK293 cells (AID 1920064; active means well fitted activation curve with a large enough effect in the repeat runs)
How it was run: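 Cell line: HEK293, stable human KISS1R. Dye loading 1 h at 37 C after 18 h culture. Read: kinetic fluorescence, 480/540 nm, 3 min at 1 s intervals.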

[4] = G protein-coupled receptor (GPCR) small molecule agonists, calcium flux assay: HEK293 wild type cell line counter screen (AID 1920065)
How it was run: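 Tox21 10K compounds, 15 concentrations each in triplicate, pin-transferred in DMSO onto dye-loaded cells; kinetic read at 480/540 nm for 3 min, 1 s intervals.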

[5] = p53 small molecule agonists, cell-based qHTS assay with rat liver microsomes (AID 1963578)
How it was run: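 Quantitative HTS of the Tox21 10K library: p53RE-bla cells, rat liver microsomes plus NADPH at 0.5 mg/mL final each, 16 h at 37 C, beta-lactamase fluorescence detection.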

[6] = p53 small molecule agonists, cell-based qHTS assay with human liver microsomes: qHTS cell viability counter screen (AID 1963579); further: nearly all actives have a fitted effect of over 45% in size; further: potency means the concentration at half of the fitted maximal effect
How it was run: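 Viability of p53RE-bla cells is measured as CellTiter-Glo luminescence following a 16 h, 37 C incubation with compound, liver microsomes from human donors and NADPH.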

[7] = p53 small molecule agonists, cell-based qHTS assay: qHTS cell viability counter screen (AID 1963581); further: nearly all actives have a fitted effect of over 45% in size
How it was run: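 ATP content measured by luminescence in HCT-116 p53RE-bla cells treated 16 h at 37 C, same wells as the reporter screen.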

[8] = p53 small molecule agonists, cell-based qHTS assay (AID 1963582; active means well fitted activation curve with a large enough effect in the signal ratio in the repeat runs, not every such curve was filed as active; the % refers to the signal ratio)
How it was run: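 16 h compound exposure (37 C) of p53 response element–bla cells, preceded by 5 h recovery at 37 C/5% CO2; read-out via LiveBLAzer B/G FRET substrate, 2 h RT, fluorescence intensity.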

[9] = biological target: 5-hydroxytryptamine receptor 2A (Homo sapiens) (UniProt P28223); experiment: 5-hydroxytryptamine receptor 2A (HTR2A) small molecule antagonists, cell-based qHTS assay (AID 1963586); further: nearly all actives have a fitted effect of over 45% in size
How it was run: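 CHO cells stably expressing human HTR2A were plated for 18 h at 37 C, then loaded with calcium dye for 1 h. Compounds were preincubated 5 min at room temperature before DOI (4 nM solution) was added. Kinetic fluorescence was read for 3 min.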

[10] = biological target: 5-hydroxytryptamine receptor 2A (Homo sapiens) (UniProt P28223); experiment: 5-hydroxytryptamine receptor 2A (HTR2A) small molecule agonists, cell-based qHTS assay (AID 1963587); further: nearly all actives have a fitted effect of over 30% in size
How it was run: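 Kinetic calcium-flux fluorescence (2 min, 1 sec intervals) after compound addition in agonist mode. HTR2A-CHO cells were cultured 18 h, then dye-loaded 1 h at 37 C.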

[11] = biological target: Muscarinic acetylcholine receptor M1 (Homo sapiens) (UniProt P11229); experiment: Cholinergic receptor muscarinic 1 (CHRM1) small molecule antagonists, cell-based qHTS assay (AID 1963588); further: nearly all actives have a fitted effect of over 40% in size
How it was run: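 Compounds were tested at 15 concentrations in three independent runs. Dye-loaded CHRM1-CHO cells were exposed 5 min at room temperature before stimulation by acetylcholine added at 50nM. Intracellular calcium was read kinetically on FDSS for 3 min.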

[12] = biological target: Muscarinic acetylcholine receptor M1 (Homo sapiens) (UniProt P11229); experiment: Cholinergic receptor muscarinic 1 (CHRM1) small molecule agonists, cell-based qHTS assay (AID 1963589); further: nearly all actives have a fitted effect of over 35% in size
How it was run: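 Homogeneous fluorescence calcium flux, agonist mode. Human M1-expressing CHO cells; compound dosed at 15 concentrations, three independent runs; signal sampled every 1 sec.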

[13] = cAMP Responsive Elements (CRE) small molecule agonists, cell-based qHTS assay (AID 1963590)
How it was run: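 HEK 293T cells stably bearing CRE-bla were plated at 2,000 cells per well and rested 18 h. Compounds, positive controls or DMSO were added for 3 h at 37 C. LiveBLAzer B/G substrate was then loaded for 2 h at room temperature.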

[14] = biological target: Beta-2 adrenergic receptor (Homo sapiens) (UniProt P07550); experiment: Adrenergic beta2 receptor (ADRB2) small molecule antagonists, cell-based qHTS assay (AID 1963592); further: nearly all actives have a fitted effect of over 50% in size; further: potency means the concentration at half of the fitted maximal effect
How it was run: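 Assay format: CHO-ADRB2 cells, 18-20hr seeding at 37C/5% CO2, then compound plus 1nM isoproterenol agonist mix for 0.5hr RT. Homogeneous time-resolved fluorescence cAMP detection after 1hr, expressed as 665/615 nm ratio.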

[15] = biological target: D(2) dopamine receptor (Homo sapiens) (UniProt P14416); experiment: Dopamine D2 receptor (DRD2) small molecule antagonists, cell-based qHTS assay (AID 1963595; active means well fitted inhibition curve with a large enough effect in the signal ratio in the repeat runs, with a control signal flat; the % refers to the signal ratio)
How it was run: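 Antagonist mode in DRD2-HEK293 cells: after compound addition with 0.1 mM Ro20-1724, cells received quinpirole (12 nM) and NKH477 (200 nM) for 30 min at room temperature; HTRF cAMP read after 1 h detection.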

[16] = p53 small molecule agonists, cell-based qHTS assay with rat liver microsomes: qHTS cell viability counter screen (AID 1963580); further: nearly all actives have a fitted effect of over 45% in size
How it was run: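 Rat liver microsome (0.5 mg/mL final) and NADPH (0.5 mg/mL final) co-incubation with compounds for 16 h at 37 C on HCT-116 p53RE-bla cells; cytotoxicity taken from intracellular ATP luminescence.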

[17] = cAMP Responsive Elements (CRE) small molecule antagonists, cell-based qHTS assay (AID 1963591; active means well fitted inhibition curve with a large enough effect in the signal ratio in the repeat runs, not every such curve was filed as active; the % refers to the signal ratio; further: potency means the concentration at half of the fitted maximal effect)
How it was run: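 First, CRE-bla HEK293T cells settled 18 h at 37 C. Next, compound and 0.25 uM final NKH477 were applied for 3 h. Last, LiveBLAzer B/G substrate was loaded for 2 h at room temperature.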

[18] = biological target: D(2) dopamine receptor (Homo sapiens) (UniProt P14416); experiment: Dopamine D2 receptor (DRD2) small molecule agonists, cell-based qHTS assay (AID 1963594); further: nearly all actives have a fitted effect of over 35% in size
How it was run: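 cAMP accumulation in DRD2-HEK293 cells measured by HTRF after 1 h detection; compounds added 10 min before NKH477 (200nM […]) forskolin-analogue stimulation, 30 min at room temperature, with Ro20-1724 present at 0.1 mM final.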

[19] = biological target: Beta-2 adrenergic receptor (Homo sapiens) (UniProt P07550); experiment: Adrenergic beta2 receptor (ADRB2) small molecule agonists, cell-based qHTS assay (AID 1963593);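 further: CHO cells stably overexpressing human ADRB2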
How it was run: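 CHO cells stably over-expressing ADRB2 were plated overnight at 37C, then dosed with compounds plus a stimulation mix containing 100uM IBMX and 25uM Ro-20-1724 for 0.5hr at room temperature. cAMP was measured by HTRF competition, 1hr.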

Chain of Muscarinic acetylcholine receptor M1 (Homo sapiens) (P11229 whole entry, looked up): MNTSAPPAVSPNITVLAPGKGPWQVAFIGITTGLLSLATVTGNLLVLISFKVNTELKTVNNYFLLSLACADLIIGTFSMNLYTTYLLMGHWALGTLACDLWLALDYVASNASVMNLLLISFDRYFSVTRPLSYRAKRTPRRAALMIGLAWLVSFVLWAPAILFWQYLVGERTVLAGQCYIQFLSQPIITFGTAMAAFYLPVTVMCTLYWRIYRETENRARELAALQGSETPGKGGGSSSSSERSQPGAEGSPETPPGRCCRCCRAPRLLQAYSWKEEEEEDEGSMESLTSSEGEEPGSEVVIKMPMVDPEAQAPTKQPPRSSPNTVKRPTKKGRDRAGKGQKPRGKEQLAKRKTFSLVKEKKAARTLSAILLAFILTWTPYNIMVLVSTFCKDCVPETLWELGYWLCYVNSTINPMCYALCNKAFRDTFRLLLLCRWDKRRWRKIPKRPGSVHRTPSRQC
Chain of Beta-2 adrenergic receptor (Homo sapiens) (P07550 whole entry, looked up): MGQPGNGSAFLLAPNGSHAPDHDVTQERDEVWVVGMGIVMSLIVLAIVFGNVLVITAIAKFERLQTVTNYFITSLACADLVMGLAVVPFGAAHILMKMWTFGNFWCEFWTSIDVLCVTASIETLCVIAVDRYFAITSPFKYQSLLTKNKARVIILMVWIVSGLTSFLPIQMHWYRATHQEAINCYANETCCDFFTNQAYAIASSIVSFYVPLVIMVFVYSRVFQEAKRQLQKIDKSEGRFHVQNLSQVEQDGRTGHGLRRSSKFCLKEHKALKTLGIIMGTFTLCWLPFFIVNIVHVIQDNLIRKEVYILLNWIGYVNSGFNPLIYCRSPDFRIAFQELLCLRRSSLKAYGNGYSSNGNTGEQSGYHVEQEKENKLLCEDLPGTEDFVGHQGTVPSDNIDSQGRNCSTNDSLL
Chain of Gonadotropin-releasing hormone receptor (Homo sapiens) (P30968 whole entry, looked up): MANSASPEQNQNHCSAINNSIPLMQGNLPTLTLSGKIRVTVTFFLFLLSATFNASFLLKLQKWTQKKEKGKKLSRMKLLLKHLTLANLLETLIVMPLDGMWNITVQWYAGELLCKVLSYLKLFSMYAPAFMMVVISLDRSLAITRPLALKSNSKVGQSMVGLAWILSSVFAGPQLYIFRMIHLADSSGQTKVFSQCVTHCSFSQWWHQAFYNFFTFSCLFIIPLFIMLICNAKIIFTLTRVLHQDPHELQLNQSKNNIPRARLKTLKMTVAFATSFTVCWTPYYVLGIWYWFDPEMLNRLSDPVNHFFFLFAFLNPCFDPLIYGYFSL
Chain of KiSS-1 receptor (Homo sapiens) (Q969F8 whole entry, looked up): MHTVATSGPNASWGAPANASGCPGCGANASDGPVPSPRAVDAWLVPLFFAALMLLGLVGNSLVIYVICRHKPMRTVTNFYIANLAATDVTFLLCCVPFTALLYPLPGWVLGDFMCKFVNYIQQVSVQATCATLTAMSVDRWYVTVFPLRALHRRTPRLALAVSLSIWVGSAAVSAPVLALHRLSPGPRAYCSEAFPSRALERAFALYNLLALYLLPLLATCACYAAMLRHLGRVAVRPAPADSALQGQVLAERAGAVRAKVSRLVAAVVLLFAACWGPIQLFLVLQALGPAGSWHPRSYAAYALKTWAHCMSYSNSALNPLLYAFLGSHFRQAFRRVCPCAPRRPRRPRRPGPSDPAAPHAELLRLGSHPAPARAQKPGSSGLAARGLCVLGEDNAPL
Chain of D(2) dopamine receptor (Homo sapiens) (P14416 whole entry, looked up): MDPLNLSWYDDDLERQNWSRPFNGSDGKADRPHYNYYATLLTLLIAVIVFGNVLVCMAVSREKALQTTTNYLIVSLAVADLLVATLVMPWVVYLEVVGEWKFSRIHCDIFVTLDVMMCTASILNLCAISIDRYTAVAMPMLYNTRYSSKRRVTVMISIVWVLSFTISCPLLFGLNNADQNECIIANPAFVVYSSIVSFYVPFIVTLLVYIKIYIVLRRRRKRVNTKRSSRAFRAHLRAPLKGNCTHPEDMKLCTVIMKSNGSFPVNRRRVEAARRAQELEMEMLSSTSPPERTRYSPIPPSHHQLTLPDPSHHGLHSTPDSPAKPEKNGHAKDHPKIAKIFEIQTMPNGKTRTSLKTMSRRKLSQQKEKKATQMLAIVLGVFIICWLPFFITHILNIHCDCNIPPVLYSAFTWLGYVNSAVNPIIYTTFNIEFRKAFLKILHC
Chain of 5-hydroxytryptamine receptor 2A (Homo sapiens) (P28223 whole entry, looked up): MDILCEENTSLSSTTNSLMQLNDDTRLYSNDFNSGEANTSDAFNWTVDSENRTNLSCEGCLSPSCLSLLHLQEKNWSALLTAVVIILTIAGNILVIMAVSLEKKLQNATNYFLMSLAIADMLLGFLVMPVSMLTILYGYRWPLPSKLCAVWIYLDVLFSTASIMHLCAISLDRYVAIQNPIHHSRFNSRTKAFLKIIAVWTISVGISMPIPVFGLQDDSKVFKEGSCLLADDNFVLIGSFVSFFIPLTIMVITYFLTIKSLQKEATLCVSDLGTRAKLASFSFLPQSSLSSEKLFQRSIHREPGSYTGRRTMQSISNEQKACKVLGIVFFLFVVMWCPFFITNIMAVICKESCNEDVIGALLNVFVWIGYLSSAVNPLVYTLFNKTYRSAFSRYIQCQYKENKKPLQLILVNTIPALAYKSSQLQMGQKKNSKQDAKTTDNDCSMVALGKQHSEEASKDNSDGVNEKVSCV

| SMILES | Potency [1] | Potency [2] | Potency [3] | Potency [4] | Potency [5] | Potency [6] | Potency [7] | Potency [8] | Potency [9] | Potency [10] | Potency [11] | Potency [12] | Potency [13] | Potency [14] | Potency [15] | Potency [16] | Potency [17] | Potency [18] | Potency [19] |
| --- | --- | --- | --- | --- | --- | --- | --- | --- | --- | --- | --- | --- | --- | --- | --- | --- | --- | --- | --- |
| CC(COc1ccccc1)NN (stereo not drawn) | inactive | inactive | inactive | inactive | inactive | inactive | inactive | inactive | inactive | inactive | inactive | inactive | inactive | inactive | inactive |  |  |  |  |
| CCCCC(CC)COC(=O)c1ccccc1 (stereo not drawn) | inactive | inactive | inactive | inactive |  | inactive | inactive |  | inactive | inactive | inactive | inactive | inactive | inactive | inactive | inactive | inactive | inactive |  |
| COC(=O)Nc1nc2ccc(C(=O)c3ccccc3)cc2[nH]1 | 3.76 µM (active) | inactive | inactive | inactive | inactive |  |  |  |  |  |  |  |  | inactive | inactive | inactive |  | inactive |  |
| CCN(CC)CCNc1ccc(CO)c2sc3ccccc3c(=O)c12 | 11.9 µM (active) | inactive | inactive | inactive | inactive | inactive |  |  | inactive |  |  |  | inactive | 16.8 µM (active) | inactive |  | 26.6 µM (active) |  |  |
| CCS(=O)(=O)c1ccc(OC)c(C(=O)OC)c1 | inactive | inactive | inactive | inactive | inactive |  | inactive | inactive | inactive | inactive | inactive | inactive | inactive |  | inactive |  | inactive | inactive |  |
| CCCCCC[C@@H](O)C/C=C\CCCCCCCC(=O)O | inactive | inactive | inactive | inactive | inactive | inactive | inactive | inactive | inactive |  | inactive | inactive |  | inactive | inactive |  | inactive | inactive | inactive |
| CCCCC(CC)C(=O)OCCOCCOCCOCCOC(=O)C(CC)CCCC (stereo not drawn) | inactive | inactive | inactive | inactive |  | inactive | inactive |  | inactive | inactive | inactive | inactive | inactive | inactive | inactive | inactive | inactive | inactive | inactive |
| CN1CC[C@H](c2c(O)cc(O)c3c(=O)cc(-c4ccccc4Cl)oc23)[C@H](O)C1 | 0.0841 µM (active) | inactive | inactive | inactive | inactive |  | inactive |  | inactive | inactive | inactive | inactive |  | inactive | inactive |  |  | inactive |  |
| Cc1nc2ccccc2c(=O)o1 | inactive | inactive | inactive | inactive |  | inactive | inactive |  | inactive | inactive | inactive | inactive | inactive | inactive | inactive | inactive | inactive | inactive |  |
| CC/C=C\C/C=C\C/C=C\CCCCCCCC(=O)OC | 27.3 µM (active) | inactive | inactive | inactive | inactive |  |  |  | inactive |  | inactive | inactive |  | inactive |  |  | inactive | inactive | inactive |
| O=C(Nc1ccc(Cl)cc1)Nc1ccc(Cl)c(C(F)(F)F)c1 | 11.9 µM (active) | inactive | inactive | inactive | inactive | inactive |  |  |  | inactive | inactive | inactive |  |  | inactive |  |  | inactive |  |
| CC(C)(O)c1ccc(C(C)(C)O)cc1 | inactive | inactive | inactive | inactive |  | inactive | inactive |  | inactive | inactive | inactive | inactive | inactive |  | inactive | inactive | inactive |  |  |
| C=CC(=O)OCC1CC2CC1C1CCC(COC(=O)C=C)C21 (stereo not drawn) | 24.3 µM (active) | inactive | inactive | inactive | inactive | 40.8 µM (active) |  |  | inactive | inactive | inactive | inactive |  | inactive | inactive | inactive |  | inactive | inactive |
| CC(O)C1CCCCC1 (stereo not drawn) | inactive | inactive | inactive | inactive |  | inactive | inactive |  | inactive | inactive | inactive | inactive | inactive | inactive |  | inactive | inactive | inactive |  |
| CC1=NN(c2cc(Cl)c(S(=O)(=O)O)cc2Cl)C(=O)C1N=Nc1ccc(S(=O)(=O)O)cc1 (stereo not drawn) | inactive | inactive | inactive | inactive | inactive | inactive | inactive | inactive | inactive | inactive | inactive | inactive | inactive | inactive | inactive |  | inactive | inactive | inactive |
| CC(C)n1nc(-c2cc3cc(O)ccc3[nH]2)c2c(N)ncnc21 | inactive | inactive | inactive | inactive | inactive | inactive | inactive | inactive | inactive | inactive | inactive | inactive |  | inactive | inactive |  |  |  | inactive |
